Experimental data from PubChem BioAssay (NCI).
This is part of a sample that, as a whole, favours compounds with a hit. Of some 83,000 tested, about 20% had one in any assay.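 Compound tested at a single concentration for 48 hours in 96-well plates; a percent growth value below 10 was scored as active.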 Active and inactive are the calls of the source.

Tests used:
Test in all cases: NCI-60 one-dose screen, 48 h (100 = growth as untreated, 0 = no growth, -100 = all killed)
Settings in all cases: 10 µM unless noted
[1] = test system: NCI-H23 lung
[2] = test system: NCI-H226 lung
[3] = test system: NCI-H322M lung
[4] = test system: HOP-62 NSCLC
[5] = test system: NCI-H460 lung
[6] = test system: HOP-92 NSCLC
[7] = test system: NCI-H522 lung
[8] = test system: A549/ATCC NSCLC
[9] = test system: 786-0 renal
[10] = test system: COLO 205 colon
[11] = test system: DU-145 prostate
[12] = test system: K-562 leukemia
[13] = test system: MALME-3M melanoma
[14] = test system: MDA-MB-231 breast
[15] = test system: RXF 393 renal
[16] = test system: SF-268 CNS
[17] = test system: SF-295 CNS
[18] = test system: SF-539 CNS
[19] = test system: UACC-257 melanoma
[20] = test system: M14 melanoma

Measured: growth

COc1ccc(/C(Cl)=N/N=C(\Cl)c2cc(OC)c(OC)c(OC)c2)cc1OC(C)=O
inactive: [1] 99.2% | [2] 95.3% | [3] 95.1% | [4] 87.5% | [5] 97.4% | [6] 77.3% | [7] 50.2% | [8] 86.5% | [9] 102% | [10] 98.9% | [11] 95.3% | [12] 97.3% | [13] 93.6% | [14] 97.8% | [15] 101% | [16] 95.3% | [17] 102% | [18] 93.3% | [19] 84.6% | [20] 107%

CC(=O)Oc1ccc(C(OC(C)=O)OC(C)=O)cc1
inactive: [1] 95.4% | [2] 108% | [3] 98.9% | [4] 95% | [5] 111% | [6] 113% | [7] 85.4% | [8] 108% | [9] 95.3% | [10] 112% | [11] 103% | [12] 89.6% | [13] 105% | [14] 114% | [15] 115% | [16] 93.3% | [17] 99.1% | [18] 99.7% | [19] 107% | [20] 99.3%

COc1cc(-c2nc3ccccc3s2)ccc1OCc1nc2n(n1)S(=O)(=O)c1ccccc1N2c1ccccc1
inactive: [1] 109% | [2] 95.7% | [3] 92.9% | [4] 88.2% | [5] 110% | [6] 70.8% | [7] 85.4% | [8] 110% | [9] 95.1% | [10] 113% | [11] 110% | [12] 81.7% | [13] 66.7% | [14] 79.5% | [15] 114% | [16] 102% | [17] 107% | [18] 104% | [19] 112% | [20] 120%

O=C(C[n+]1cccc(Br)c1)c1ccc2c(c1)CCCC2
inactive: [1] 92% | [2] 93.2% | [3] 101% | [4] 89% | [5] 105% | [6] 70.5% | [7] 80.5% | [8] 95.9% | [9] 88.3% | [10] 91.4% | [11] 110% | [12] 100% | [13] 96.6% | [14] 99.4% | [15] 117% | [16] 103% | [17] 104% | [18] 98.6% | [19] 112% | [20] 92.4%

COc1ccc(Cn2cc(COc3ccc4c5ccnc(C)c5n(CCCc5ccccc5)c4c3)nn2)cc1
inactive: [1] 85.6% | [2] 99.4% | [3] 79.5% | [4] 90.7% | [5] 62.6% | [6] 83.3% | [7] 64.4% | [8] 75.3% | [9] 80.4% | [10] 69.2% | [11] 84.3% | [12] 63.2% | [13] 81.6% | [14] 65.6% | [15] 58.8% | [16] 76.6% | [17] 92.3% | [18] 58.7% | [19] 90.2% | [20] 83.1%

COc1ccc(-c2nn(-c3ccc(NC(=O)Nc4ccc(Cl)c(Cl)c4)cc3)cc2-c2ccncc2)cc1Cl
inactive: [3] 47.2% | [4] 20.7% | [8] 15% | [11] 28.6% | [12] 11.6% | [13] 16% | [16] 31.1% | [18] 15.7% | [19] 11.9%
active: [1] 6.03% | [2] 6.82% | [5] -21.1% | [6] -17% | [7] 0.622% | [9] 2.7% | [10] -47.7% | [14] 0.693% | [15] -55.7% | [17] 1.08% | [20] 6.66%

Cc1nc(-c2ccc(Cl)cc2)ccc1NC(=O)Nc1cccc(C(F)(F)F)c1
inactive: [1] 95.6% | [2] 97.9% | [3] 109% | [4] 109% | [5] 64.5% | [6] 96.4% | [7] 52.9% | [8] 93.1% | [9] 101% | [10] 121% | [11] 97.6% | [12] 80.6% | [13] 126% | [14] 115% | [15] 104% | [16] 98.4% | [17] 98.4% | [18] 94.1% | [19] 98.9% | [20] 101%

COc1ccc2c(c1)nnc1c3cccnc3[nH]c21
inactive: [1] 25.5% | [2] 19.7% | [3] 43.3% | [8] 40.8% | [13] 11.4% | [17] 39.8% | [19] 33.5%
active: [4] 6.44% | [5] -49.4% | [6] -36.5% | [7] -34.4% | [9] -37.2% | [10] -62.3% | [11] -18.3% | [12] -41.1% | [14] 0.316% | [15] -67.2% | [16] -24.8% | [18] -48.7% | [20] 4.79%

c1ccc([Se]CCCN2CCN(CCC[Se]c3ccccc3)CC2)cc1
inactive: [1] 106% | [2] 116% | [3] 121% | [4] 94.5% | [5] 103% | [6] 87.3% | [7] 119% | [8] 108% | [9] 96.4% | [10] 135% | [11] 109% | [12] 129% | [13] 123% | [14] 98.8% | [15] 44.6% | [16] 109% | [18] 112% | [19] 104% | [20] 90.3%
active: [17] -58.4%

CCC1S/C(=N\N=C(/C)c2cc3ccccc3o2)N(c2ccccc2)C1=O (stereo not given)
inactive: [1] 93.6% | [2] 108% | [3] 92.2% | [4] 101% | [5] 123% | [6] 47% | [7] 88.3% | [8] 113% | [9] 103% | [10] 123% | [11] 161% | [12] 79.8% | [13] 105% | [14] 85.4% | [15] 98.7% | [16] 202% | [17] 128% | [18] 135% | [19] 118% | [20] 101%

NS(=O)(=O)c1ccc(Nc2nc(O)c(/C=C3\C=Nc4ccccc43)s2)cc1
inactive: [1] 92% | [2] 99.6% | [3] 90.7% | [4] 97.5% | [5] 98.6% | [6] 114% | [7] 92% | [8] 90.4% | [9] 106% | [10] 122% | [11] 110% | [12] 101% | [13] 92.7% | [14] 87.9% | [15] 111% | [16] 106% | [17] 102% | [18] 98.1% | [19] 88.7% | [20] 103%

NN=C(c1ccc(Cl)cc1)c1ccc(Cl)cc1
inactive: [1] 94.3% | [2] 108% | [3] 123% | [4] 108% | [5] 111% | [6] 97% | [7] 106% | [8] 82.2% | [9] 104% | [10] 110% | [11] 116% | [12] 105% | [13] 121% | [14] 106% | [15] 109% | [16] 96.6% | [17] 91.1% | [18] 104% | [19] 94.5% | [20] 106%

Fc1ccc(Nc2ncnc3ccc(-c4cn[nH]c4)cc23)cc1Cl
inactive: [1] 80.3% | [2] 57.1% | [3] 15.9% | [4] 66.2% | [5] 55.5% | [6] 54.6% | [7] 10.3% | [8] 49.5% | [9] 61.5% | [10] 60.7% | [11] 50.8% | [12] 66.5% | [13] 54.9% | [14] 63.5% | [15] 40.3% | [16] 59.6% | [17] 56.3% | [18] 49.7% | [19] 89.5% | [20] 58.7%

CCC(N)(C(=O)O)c1ccc(F)cc1 (stereo not given)
inactive: [1] 102% | [2] 106% | [3] 113% | [4] 104% | [5] 106% | [6] 93.9% | [7] 90.2% | [8] 81.5% | [9] 99.9% | [10] 105% | [11] 108% | [12] 91.9% | [13] 112% | [14] 110% | [15] 123% | [16] 102% | [17] 108% | [18] 109% | [19] 86.2% | [20] 103%

CC(C)(C)OC(=O)NCc1cccc(N=C=S)c1
inactive: [1] 55.3% | [2] 80.6% | [3] 65.7% | [4] 57.8% | [5] 63.8% | [7] 12.8% | [8] 69.2% | [9] 54.9% | [10] 38.5% | [11] 55.7% | [12] 37.3% | [13] 29.9% | [14] 75.4% | [16] 47.2% | [17] 21% | [19] 39.4% | [20] 49.3%
active: [6] -0.561% | [15] -15.7% | [18] 3.66%

CC(C)NCC(O)COc1ccc(CC(N)=O)cc1 (stereo not given)
inactive: [1] 105% | [2] 102% | [3] 100% | [4] 102% | [5] 109% | [6] 85.6% | [7] 94.9% | [8] 106% | [9] 97.2% | [10] 114% | [11] 109% | [12] 96.6% | [13] 98.4% | [14] 103% | [15] 111% | [16] 112% | [17] 95.8% | [18] 109% | [19] 104% | [20] 98.3%
